# In PubChem BioAssay (NCATS):
# Results filed as inconclusive are left out. A call without a number means that no potency is given here. The source made the active and inactive calls. Calls come from the whole dose curve; as a rule, active = well fitted inhibition curve with a large enough effect; inconclusive = small, poorly fitted or top-dose-only effect; inactive = flat fitted curve, though single readings scatter.
# Tested on: CP315
# Assay: qHTS profiling for inhibitors of Plasmodium falciparum proliferation (AID 504749); note: nearly all actives have a fitted effect of over 60% in size
# Details: P. falciparum in erythrocytes, SYBR Green DNA, 72 h; series mostly up to 28.7 µM
# How it was run: (§1)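 Fluorescence of SYBR Green-bound parasite DNA, read at 485/535 nm, served as the growth measure. Infected erythrocytes were cultured with compound 72 h; artemisinin (0.29 uM) and DMSO wells defined the normalization range.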
# Potency is the fitted concentration of half-maximal effect.
row,SMILES,Potency
1,CCCCC[C@H](O)/C=C/[C@H]1[C@H](O)CC(=O)[C@@H]1C/C=C\CCCC(=O)O,inactive
2,O=C(CCCN1CCC(C(=O)c2ccc(F)cc2)CC1)c1ccc(F)cc1,inactive
3,C(=C\c1ccncc1)/c1ccccc1,inactive
4,O=C1N=C2SCCN2C(=O)C1Cc1ccc(Cl)cc1 (stereo unspecified),inactive
5,CCCCCCCCCCCC(=O)N(CCO)CCO,inactive
6,Cc1nc(NS(=O)(=O)c2ccc(N)cc2)nc(C)c1Br,inactive
7,O=c1[nH]c(=O)n([C@H]2C[C@H](O)[C@@H](CO)O2)cc1/C=C/Br,inactive
8,CC12CCC(C[N+](C)(CCC[N+](C)(C)C)C1)C2(C)C (stereo unspecified),inactive
9,Oc1cccc(O)c1O,inactive
10,CC(C)NCC(O)COc1ccccc1-n1cccc1 (stereo unspecified),inactive
11,F[Si-2](F)(F)(F)(F)F,inactive
12,CN(Cc1ccccc1)Cc1ccccc1,inactive
13,OCc1ccccc1,inactive
14,O=[n+]1ccn([O-])c2ccccc21,inactive
15,OCC(O)CO,inactive
16,CC(=O)NCCCS(=O)(=O)O,inactive
17,CCN(CC)CCOc1ccc2nc(N(C)C)sc2c1,inactive
18,Cc1cccc(Nc2ncccc2C(=O)O)c1C,inactive

row,SMILES,Potency
1,CCCCC(CC)CCC(CC(C)C)OS(=O)(=O)O (stereo unspecified),inactive
2,C[C@H](N)C(=O)N[C@@H](C)P(=O)(O)O,inactive
3,CC(=O)Nc1ccc(NC(=S)NC(=O)c2ccc(C(C)(C)C)cc2)cc1,inactive
4,CN1CCc2c(c3ccccc3n2Cc2ccccc2)C1,inactive
5,CO/N=C(\C(=O)N[C@@H]1C(=O)N2C(C(=O)[O-])=C(C[n+]3cccc4c3CCC4)CS[C@H]12)c1csc(N)n1,inactive
6,Cc1cc(-c2ccc(N=Nc3ccc4c(S(=O)(=O)O)cc(S(=O)(=O)O)c(N)c4c3O)c(C)c2)ccc1N=Nc1ccc2c(S(=O)(=O)O)cc(S(=O)(=O)O)c(N)c2c1O,inactive
7,CCC(C(=O)NC(N)=O)c1ccccc1 (stereo unspecified),inactive
8,CCc1ncnc2cc(OC)c(OC)cc12,inactive
9,Cc1ncc(C[n+]2csc(CCO)c2C)c(N)n1,inactive
10,O[C@@H]([C@H](O)[C@H](O)CBr)[C@H](O)CBr,inactive
11,O=[N+]([O-])c1c(Cl)cccc1-c1c[nH]cc1Cl,inactive
12,C[C@@](Cc1ccc(O)c(O)c1)(NN)C(=O)O,inactive
13,CC(=O)Oc1cc(C(F)(F)F)ccc1C(=O)O,inactive
14,CCCCC,inactive
15,O=P(O)(O)CP(=O)(O)O,inactive
16,CCCCC[C@H](O)/C=C/[C@@H]1[C@H]2C/C(=C/CCCC(=O)O)O[C@H]2C[C@H]1O,inactive
17,C[Si](C)(C)O[Si](C)(C)C,inactive
18,Cc1c(C)c2c(c(C)c1OC(=O)CCC(=O)O)CC[C@@](C)(CCC[C@H](C)CCC[C@H](C)CCCC(C)C)O2,inactive

# Tested on: CP325
# Assay: as above
# Details: P. falciparum in erythrocytes, SYBR Green DNA, 72 h; series mostly up to 28.7 µM
# How it was run: as §1
row,SMILES,Potency
1,CCCCC[C@H](O)/C=C/[C@H]1[C@H](O)CC(=O)[C@@H]1C/C=C\CCCC(=O)O,inactive
2,O=C(CCCN1CCC(C(=O)c2ccc(F)cc2)CC1)c1ccc(F)cc1,inactive
3,C(=C\c1ccncc1)/c1ccccc1,inactive
4,O=C1N=C2SCCN2C(=O)C1Cc1ccc(Cl)cc1 (stereo unspecified),inactive
5,CCCCCCCCCCCC(=O)N(CCO)CCO,inactive
6,Cc1nc(NS(=O)(=O)c2ccc(N)cc2)nc(C)c1Br,inactive
7,O=c1[nH]c(=O)n([C@H]2C[C@H](O)[C@@H](CO)O2)cc1/C=C/Br,inactive
8,CC12CCC(C[N+](C)(CCC[N+](C)(C)C)C1)C2(C)C (stereo unspecified),inactive
9,CC(C)NCC(O)COc1ccccc1-n1cccc1 (stereo unspecified),inactive
10,F[Si-2](F)(F)(F)(F)F,inactive
11,CN(Cc1ccccc1)Cc1ccccc1,inactive
12,O=[n+]1ccn([O-])c2ccccc21,inactive
13,OCC(O)CO,inactive
14,CC(=O)NCCCS(=O)(=O)O,inactive
15,CCN(CC)CCOc1ccc2nc(N(C)C)sc2c1,inactive
16,Cc1cccc(Nc2ncccc2C(=O)O)c1C,inactive
17,CCCCC(CC)CCC(CC(C)C)OS(=O)(=O)O (stereo unspecified),inactive
18,C[C@H](N)C(=O)N[C@@H](C)P(=O)(O)O,inactive

row,SMILES,Potency
1,CC(=O)Nc1ccc(NC(=S)NC(=O)c2ccc(C(C)(C)C)cc2)cc1,inactive
2,CO/N=C(\C(=O)N[C@@H]1C(=O)N2C(C(=O)[O-])=C(C[n+]3cccc4c3CCC4)CS[C@H]12)c1csc(N)n1,inactive
3,Cc1cc(-c2ccc(N=Nc3ccc4c(S(=O)(=O)O)cc(S(=O)(=O)O)c(N)c4c3O)c(C)c2)ccc1N=Nc1ccc2c(S(=O)(=O)O)cc(S(=O)(=O)O)c(N)c2c1O,inactive
4,CCC(C(=O)NC(N)=O)c1ccccc1 (stereo unspecified),inactive
5,Cn1cc(NC(=O)c2cc(NC(=O)c3cc(NC=O)cn3C)cn2C)cc1C(=O)NCCC(=N)N,10.7 µM (active)
6,CCc1ncnc2cc(OC)c(OC)cc12,inactive
7,Cc1ncc(C[n+]2csc(CCO)c2C)c(N)n1,inactive
8,O[C@@H]([C@H](O)[C@H](O)CBr)[C@H](O)CBr,inactive
9,O=[N+]([O-])c1c(Cl)cccc1-c1c[nH]cc1Cl,inactive
10,C[C@@](Cc1ccc(O)c(O)c1)(NN)C(=O)O,inactive
11,CC(=O)Oc1cc(C(F)(F)F)ccc1C(=O)O,inactive
12,CCCCC,inactive
13,O=P(O)(O)CP(=O)(O)O,inactive
14,CCCCC[C@H](O)/C=C/[C@@H]1[C@H]2C/C(=C/CCCC(=O)O)O[C@H]2C[C@H]1O,inactive
15,C[Si](C)(C)O[Si](C)(C)C,inactive
16,Cc1c(C)c2c(c(C)c1OC(=O)CCC(=O)O)CC[C@@](C)(CCC[C@H](C)CCC[C@H](C)CCCC(C)C)O2,inactive
17,CCOC(=O)c1c[nH]c2cc(OCC(C)C)c(OCC(C)C)cc2c1=O,0.0601 µM (active)
